gsp agonist: activates gsp, the McCune-Albright syndrome mutation | gsp mutant cells, cAMP HTRF, 30 min | Potency, µM (highest dose often 76.9 µM), for inactives: at the highest dose activation (cAMP increase), most hits filed as activators | hit rate 0.13% among 340,000; active means well fitted activation curve with a large enough effect; inconclusive means small, poorly fitted or top-dose-only effect, or another doubt; inactive means no such curve, though single readings can be large or run the other way; cell line not stated here;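 further: phosphodiesterase inhibitor Ro 20-1724 added with compounds to block cAMP breakdown; potency means the concentration at half of the fitted maximal effect; nearly all actives have a fitted effect of over 60% in size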
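Cells in DMEM/10% FBS with G418 were pretreated with compounds in DMSO plus […] (300 uM stock) for 30 min at 37C. cAMP was measured by HTRF (cAMP-d2 plus anti-cAMP antibody-K) after 30 min at room temperature.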
RXFP1 antagonist: antagonists of human relaxin receptor RXFP1; HEK293-RXFP1, relaxin-stimulated cAMP HTRF, 30 min; stronger effect = lower value; activity change, negative = inhibition, % at 57.5 µM; hit rate 0.59% among 350,000; Q9HBX9; AID 1259400;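 active means activity change of -60% or lower, but not beyond a set lower limit; inconclusive means change between -60% and -40%, or beyond the set limit; inactive means change above -40%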; further: on the % scale 0 is the no-effect control and ±100 the full control effect
Target sequence (Q9HBX9 whole entry, looked up): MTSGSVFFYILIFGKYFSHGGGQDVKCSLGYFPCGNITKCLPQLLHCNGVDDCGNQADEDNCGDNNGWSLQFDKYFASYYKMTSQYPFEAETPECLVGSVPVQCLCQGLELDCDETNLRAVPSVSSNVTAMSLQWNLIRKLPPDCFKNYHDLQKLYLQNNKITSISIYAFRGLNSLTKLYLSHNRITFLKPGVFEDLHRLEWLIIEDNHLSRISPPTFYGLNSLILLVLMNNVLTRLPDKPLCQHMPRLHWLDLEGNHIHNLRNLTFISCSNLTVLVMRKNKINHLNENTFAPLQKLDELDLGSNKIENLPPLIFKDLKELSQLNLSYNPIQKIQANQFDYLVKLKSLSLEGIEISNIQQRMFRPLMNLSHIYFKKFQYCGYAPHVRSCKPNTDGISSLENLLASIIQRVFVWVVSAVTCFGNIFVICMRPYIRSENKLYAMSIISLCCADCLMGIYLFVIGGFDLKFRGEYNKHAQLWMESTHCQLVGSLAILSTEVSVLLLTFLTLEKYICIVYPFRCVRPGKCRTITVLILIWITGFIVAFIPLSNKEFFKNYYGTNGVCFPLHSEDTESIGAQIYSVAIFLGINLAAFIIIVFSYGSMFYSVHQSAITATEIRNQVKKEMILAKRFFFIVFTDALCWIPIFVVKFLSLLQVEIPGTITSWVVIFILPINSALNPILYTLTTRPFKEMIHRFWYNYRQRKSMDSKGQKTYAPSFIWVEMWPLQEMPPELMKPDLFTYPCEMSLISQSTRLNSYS
RXFP1 ag: agonists of human relaxin receptor RXFP1 | Q9HBX9 | hit rate 0.3% among 370,000 | Potency, µM (top dose mostly 57.5 µM), without a hit: at the top dose activation, usual class: activators | HEK293T-RXFP1 cAMP TR-FRET, 30 min; response scale: percent of porcine relaxin response, buffer zero; active means well fitted activation curve with a large enough effect; inconclusive means small, poorly fitted or top-dose-only effect; further: potency means the concentration at half of the fitted maximal effect; on the % scale 0 is the no-effect control and ±100 the full control effect; nearly all actives have a fitted effect of over 60% in size
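HEK293T cells stably expressing RXFP1 were pretreated with the PDE4 inhibitor Ro 20174, exposed to compounds for 30 min at 37C, lysed, and cAMP was read by TR-FRET. Data normalized to buffer (basal) and 29 nM porcine relaxin (100%).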
Akt phos inh: inhibitors of Akt phosphorylation. AID 651550. activity change, % for hits at 50 µM. hit rate 0.32% among 360,000. Neuro2A IGF-stimulated pAkt S473 HTRF, 20 min; stronger effect = lower value; in the data active means activity change below about -80%; inconclusive means mostly about -51% to -80%; further: on the % scale 0 is the no-effect control and ±100 the full control effect
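Single-point screen (50 µM final compound) in Neuro2A cells stimulated 20 min with 6 nM IGF at 37 deg C. After lysis, Ser473-phosphorylated Akt read by HTRF (ex 330 nm, em 615/665 nm) as the 665/615 ratio.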
gsp antagonist: antagonists of gsp mutant (McCune-Albright syndrome). gsp-mutant cells, cAMP HTRF, 30 min. AID 624288. Potency, µM (series often up to 76.9 µM), for inactives: at the top dose activity change, negative = inhibition, hits mostly inhibitors. hit rate 0.4% among 340,000; calls by dose curve; cell line not stated here;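 further: intracellular cAMP measured with PDE inhibitor Ro 20-1724 present during compound exposure; potency means the concentration at half of the fitted maximal effect; on the % scale 0 is the no-effect control and ±100 the full control effect; nearly all actives have a fitted effect of over 65% in size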
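Cells, 2000/well, grown 16–24 h in DMEM 10% FBS with 0.5 mg/ml G418, then compounds plus […] (300 uM addition stock), 30 min at 37C. cAMP read by HTRF (cAMP-d2 and anti-cAMP antibody-K in lysis buffer) after 30 min RT.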
* = called active by the depositor; i = inactive; ? = inconclusive; . = not tested or not shown; ! = a repeat was not active; [ ] = dose if it differs, or a comment. Hits are enriched below; roughly 1.3% of the tested compounds scored in any of these assays.

SMILES | gsp agonist | RXFP1 antagonist | RXFP1 ag | Akt phos inh | gsp antagonist
O=C(NCc1ccccc1Cl)NCc1noc2ccccc12 | . | -9.4 | 1.6% | . | .
COc1ccc(-c2noc(CC(=O)Nc3cc(OC)ccc3OC)n2)cc1 | . | -18.1 | -2.3% | . | .
O=C(CCN1C(=O)c2ccccc2Sc2ncccc21)Nc1ccc(F)cc1 | . | 5.1 | -0.4% | . | .
Cc1ccc(Cn2ccnc2SCC(=O)Nc2nc3ccccc3s2)cc1 | . | -2.0 | 1.0% | . | .
OC(COC(c1ccc(F)cc1)c1ccc(F)cc1)CN1CCc2ccccc2C1 (stereo not given) | -56.1% | -62.2* | -3.0% | i | 3.8%
CCN(Cc1ccc2c(c1)OCO2)C(=O)CSc1nc(C)nc2sc(C)c(C)c12 | 0.7% | 6.4 | 1.9% | i | 39.8µM*
COc1ccc(/C=N/Nc2cc(C)nc3ccccc23)cc1 | -30.5% | -70.6* | 0.3% | i | 8.8%
COCCNC(=O)CSc1nc2cc3c(cc2c(=O)n1Cc1ccc(C(=O)NCCc2ccc(OC)c(OC)c2)cc1)OCO3 | . | 11.3 | 0.0% | . | .
COc1ccc(NC(=O)Cn2c(=O)n(CCc3ccccc3)c(=O)c3c4c(sc32)CCCC4)cc1 | . | . | 0.4% | . | .
O=C(CCS(=O)(=O)c1ccccc1)Nc1cccc(-c2nc3ccccc3s2)c1 | -10.6% | ? | -5.5% | i | 39.8µM*
CCOC(=O)c1c(C)[nH]c(C)c1S(=O)(=O)NCC(=O)Nc1cccc(SC)c1 | . | . | -1.0% | . | .
Cc1ccc(-n2c(C)cc(C(=O)CSc3nncs3)c2C)cc1 | -10.0% | -15.5 | 0.7% | i | 25.1µM*
Cn1nc2sc3ccccc3n2c(=O)c1=O | 9.2%[15.4 µM] | 10.7 | -1.3% | i | 9.2%
Oc1ccc(COC2CCN(Cc3ccccc3)C2)c2cccnc12 (stereo not given) | . | . | 1.7% | . | .
COC(=O)c1ccccc1NC(=O)N1CCC(N2CCN(Cc3ccc(F)cc3)C(=O)C2=O)CC1 | . | -20.4 | 1.6% | . | .
CC(=O)c1sc(N/N=C/c2cccc(O)c2)nc1C | 18.2% | . | 0.7% | i | -9.8%
Cc1ccc(S(=O)(=O)Oc2cccc(/C=N/Nc3ccc(C(=O)O)cc3)c2)cc1 | 5.8% | -62.2* | 0.0% | i | -27.5%
Cc1ccccc1Cn1cc(CCC(=O)NC(C)c2ccccc2)c2ccccc21 (stereo not given) | . | -2.2 | 2.8% | . | .
CCN(c1ccc(OC)cc1)S(=O)(=O)c1nnc(NC(=O)c2ccccc2Cl)s1 | 5.3% | -60.5*! | 0.3% | i | ?
O=C(NC1CCN(Cc2ccccc2)CC1)c1cc(S(=O)(=O)N2CCOCC2)ccc1Cl | 20.8% | -1.9 | . | i | 50.1µM*
O=C(COC(=O)c1ccccc1NC(=O)c1ccco1)Nc1ccc2c(c1)OCO2 | 0.8% | 0.9 | 2.0% | -102.4%* | -7.8%
CCc1ccccc1N(C(=O)c1snc(C(N)=O)c1N)C(C(=O)NCC1CCCO1)c1ccc(C)o1 (stereo not given) | -0.8%[15.4 µM] | -119.1* | 0.6% | i | -6.1%
CC(=O)c1cccc(S(=O)(=O)NCCc2csc3nc(-c4ccc(F)cc4)nn23)c1 | . | -22.2 | 2.4% | . | .
CCOC(=O)c1cc(=O)c2c(OCC(COc3cccc4oc(C(=O)OCC)cc(=O)c34)OC(=O)[C@@H](N)CCCCN)cccc2o1 | . | 33.6 | . | . | .
Cc1ccc2c3c(c(SCC(=O)Nc4nonc4C)nc2c1)CCCC3 | -46.7% | -4.1 | 25.4% | i | 6.3%
O=C(Nc1ccc(C(F)(F)F)cc1)C(Cc1ccccc1)n1cccc1 (stereo not given) | . | -31.3 | -0.2% | . | .
CCCCC(=O)NC(c1ccc([N+](=O)[O-])cc1)c1c(O)ccc2ccccc12 (stereo not given) | 2.6%[15.4 µM] | -61.7* | 0.1% | i | ?
O=C(NCCCc1ccccc1)c1nn(-c2ccccc2F)nc1CO | . | -25.2 | -4.4% | . | .
O=[N+]([O-])c1c(Nc2cccc(O)c2)cc(Cl)c2nonc12 | 0.9% | ? | 0.5% | i | 35.5µM*
Nc1nonc1-n1nnc(C(=O)N/N=C/c2cccc(Cl)c2)c1-c1cccs1 | -2.4% | -21.6 | 3.4% | i | 39.8µM*
